This note sets out measurements from the supplement of paper PMC10338343.

± gives the standard deviation.
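Also: 1 nM active piRISC with 0.1 nM target library at 33 °C single turnover.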

This assay deals with MILI (PIWIL2) piRISC loaded with piRNA #1 (26 nt). The experiment in a line: pre-steady-state target cleavage rate (min^-1); guide: piRNA #1 5'p-UGAGGUAGUAGGUUGUAUAGUAUCCA; MIWI and MILI are mouse PIWI proteins and EfPiwi is from a freshwater sponge; tags in brackets are library labels; higher = faster piRNA-guided slicing of the target. Conditions: auxiliary factor: 500 nM mouse GTSF1. In short, it runs like this: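 Active affinity-purified piRISC carrying one synthetic guide (1 nM) was mixed with a transcribed, DNA-blocked target RNA library […] in HEPES–potassium acetate buffer at 33 °C for 0–8 or 0–960 min, with or without 500 nM GTSF1 partner protein. Uncleaved targets were then sequenced and normalised to depth and to weakly complementary targets. Three trials were pooled, and k3 was capped at 0.0001 min^-1. A burst-and-steady-state fit was applied to obtain the pre-steady-state cleavage rate.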
Turning to GGAGACCUAACUAGUACAACCUACUACCUCA, the “pre-steady-state target cleavage rate” value was 0.0828 ± 0.019.
As for GGAGACCUAUGAUAACAACCCACUACCUCA, the figure is 0.00347 ± 0.0029; as for GGAGACCUAUGAUAUGUUUCUACUACCUCA, under 0.0001; as for GGAGACCUAUGUAUACUACCUUCUACCUCA, 0.00348 ± 0.0016.
GGAGUGGAUACUAAACAACCUUCUACCUCA: the “pre-steady-state target cleavage rate” value was 0.00905 ± 0.0025.
Under GGAGACCUAACUAUACAACGUACAACCUCA stands 0.0148 ± 0.005.
Consider GGAGUGGAUUCUAUACAACCUACAACCUCA, for which the “pre-steady-state target cleavage rate” value was determined as 0.0777 ± 0.0074.
Regarding GGAGACCUAUGAAUACUAGCUACUACCUCA, the “pre-steady-state target cleavage rate” value came to 0.00307 ± 0.002.
Under GGAGACCAUACUAUACUACCAACUACCUCA stands 0.00547 ± 0.0022; under GGAGUGGUUACUAUACAACCUACUACCUGA, 0.0722 ± 0.01.
Consider GGAGACCAUAGUAUACAACGUACUACCUCA, for which the “pre-steady-state target cleavage rate” value worked out at 0.0174 ± 0.0033.
Regarding GGAGACCUAACUAACAACCUACUACCUCA, the “pre-steady-state target cleavage rate” value worked out at 0.0182 ± 0.0067.
Consider GGAGACCUAUCAAUACAACGUACUACCUCA, for which the “pre-steady-state target cleavage rate” value is 0.00874 ± 0.0028.
Consider GGAGACCUAUGUAUAUAACCUACUACCUCA, for which the “pre-steady-state target cleavage rate” value stood at 0.0579 ± 0.0076.
As for GGAGACCUUACUUUACAACCAACUACCUCA, the “pre-steady-state target cleavage rate” value stood at 0.00491 ± 0.0033.
Under GGAGACCUAUCAAUACAACCUACUACCUGA stands 0.0265 ± 0.0091; under “GGAGACCAUACUAUACAACGAUGAUGGAGA [g12:g23:cont:t1A]”, under 0.0001; under GGAGACCUAUGAUUACAAGCUACUACCUGA, 0.0183 ± 0.0056.
As for GGAGACCUAUGUAUACAACCUACUAGCCUCA, the figure is 0.0572 ± 0.013.
Under GGAGACCUUACAAUACAACCUAGUACCUCA stands 0.043 ± 0.013; under GGAGACCAUACAAUACAACCUACUACGUCA, 0.0912 ± 0.014; under GGAGACCUAACUAUAUCAACCUACUACCUCA, 0.00944 ± 0.004.
Regarding GGAGACCUAUGAAUACCACCUACUACCUCA, the “pre-steady-state target cleavage rate” value was 0.00372 ± 0.0036.
Under GGAGUGGAUUCAAUACAACCUACUACCUCA stands 0.142 ± 0.0076.
For the sequence GGAGACCUAUGAUUACAAGCUACUUCCUCA, the “pre-steady-state target cleavage rate” value came out at 0.0143 ± 0.0037.
Take GGAGACCUAUGAUUACAACCUACAUACCUCA: the “pre-steady-state target cleavage rate” value stood at 0.00484 ± 0.0019.
As for GGAGACCUUACUAUACAACCUACUACUCA, the figure is 0.216 ± 0.025.
As for GGAGACCAUACUAAACAACCUAGUACCUCA, the figure is 0.0362 ± 0.0083.
As for GGAGACCUAUGAUUACUACCUACUUCCUCA, the figure is 0.00322 ± 0.0022; as for GGAGACCUAUGAUAUGUUGCUAGAACCUCA, under 0.0001; as for GGAGACCUAUGAUAUGUACCUACUAGCUCA, under 0.0001.
Turning to GGAGACCUAUGUAUAGAUCCUACUACCUCA, the “pre-steady-state target cleavage rate” value was 0.0611 ± 0.0081.
Under GGAGACCUAUGAUAUGUUCCUACUACCAUCA stands under 0.0001.
Turning to GGAGACCUUACUAUUCAACGUACUACCUCA, the “pre-steady-state target cleavage rate” value was determined as 0.0187 ± 0.0035.
As for GGAGACCUAACUAUACAACCUACUACCUAA, the figure is 0.0853 ± 0.015; as for GGAGACCUAUGAAUACAUCCUACAACCUCA, 0.0119 ± 0.0025.
Regarding GGAGACCUUACUAUACAACCUACUUCCUGA, the “pre-steady-state target cleavage rate” value worked out at 0.0269 ± 0.0086.
Under GGAGACCUAUGAUAUGUACCUACUACCUGA stands under 0.0001; under GGAGACCUAACUAAACAACCUAGUACCUCA, 0.0123 ± 0.0073.
